We go through 29 compounds from the supplement of paper PMC8877412.

Counter-ions that a name gives are not always drawn. ± gives the uncertainty stated by the source.

For the experiment, the system named is NCC-PMP1-C1. Description: cell viability relative to DMSO control; higher = less growth inhibition. Particulars: 10 µM; 72 h. The method, then:
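NCC-PMP1-C1 pseudomyxoma peritonei cells were seeded in 384-well plates coated with Matrigel and MEF (1e4 cells). Viability was read after 72 h by CCK-8 and expressed as % of the DMSO control, mean ± SD of duplicates.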
Regarding `Cc1ccc(NC(=O)c2ccc(CN3CC[C@H](N(C)C)C3)c(C(F)(F)F)c2)cc1Nc1nccc(-c2cncnc2)n1` [Bafetinib (INNO-406)], the cell viability – broadly, a read-out of living cells in per cent, often relative to untreated cells – turned out to be 72.1 ± 3.7%.

As for `CS(=O)(=O)OCCCCOS(C)(=O)=O` [Busulfan], the cell viability is 121 ± 7.5%.

As to `CS(=O)(=O)c1ccc(C(=O)Nc2ccc(Cl)c(-c3ccccn3)c2)c(Cl)c1` [Vismodegib (GDC-0449)], the cell viability was determined as 90.5 ± 3.3%.

With `O=C(Nc1nc2cccc(-c3ccc(CN4CCS(=O)(=O)CC4)cc3)n2n1)C1CC1` [Filgotinib (GLPG0634)], the cell viability is 93.7 ± 8.6%.

Consider `C#Cc1cccc(Nc2ncnc3cc(OCCOC)c(OCCOC)cc23)c1` [Erlotinib], for which the cell viability is 66.7 ± 5.8%.

As to `COc1ccc2[nH]c([S@@+]([O-])Cc3ncc(C)c(OC)c3C)nc2c1` [Esomeprazole Sodium], the cell viability was found to be 108 ± 1.5%.

On to `CN(C)C/C=C/C(=O)Nc1cc2c(Nc3ccc(F)c(Cl)c3)ncnc2cc1O[C@H]1CCOC1` [Afatinib (BIBW2992)], for which the cell viability was determined as 12.4 ± 2.3%.

Turning to `C=CC(=O)Nc1cc2c(Nc3ccc(F)c(Cl)c3)ncnc2cc1OCCCN1CCOCC1` [Canertinib(CI-1033)], the cell viability amounted to 92.8 ± 7.2%.

For `COc1cc([C@@H]2c3cc4c(cc3[C@@H](O[C@@H]3O[C@@H]5CO[C@@H](C)O[C@H]5[C@H](O)[C@H]3O)[C@H]3COC(=O)[C@H]23)OCO4)cc(OC)c1O` [Etoposide], the cell viability is 61.1 ± 1.9%.

For the compound `CC1(COc2ccc3c(c2)ncn3-c2ccc3cccc(N4CCC(N)CC4)c3n2)COC1`, the cell viability is 70 ± 8.6%.

For the compound `Nc1nc(Cl)nc2c1ncn2[C@@H]1O[C@H](CO)[C@@H](O)[C@@H]1F` [Clofarabine], the cell viability was determined as 112 ± 5.7%.

Turning to `Cc1nc(Nc2ncc(C(=O)Nc3c(C)cccc3Cl)s2)cc(N2CCN(CCO)CC2)n1` [Dasatinib], the cell viability stood at 26.3 ± 4.4%.

Turning to `CCN1CCN(Cc2ccc(Nc3ncc(F)c(-c4cc(F)c5nc(C)n(C(C)C)c5c4)n3)nc2)CC1` [Abemaciclib], the cell viability stood at 65.2 ± 4.2%.

For the compound `COc1cccc2c1C(=O)c1c(O)c3c(c(O)c1C2=O)C[C@@](O)(C(C)=O)C[C@@H]3O[C@H]1C[C@H](N)[C@H](O)[C@H](C)O1` [Daunorubicin HCl], the cell viability was -1.33 ± 0.2%.

For the compound `CC(=O)O[C@H]1C(=O)[C@@]2(C)[C@H]([C@H](OC(=O)c3ccccc3)[C@]3(O)C[C@H](OC(=O)[C@H](O)[C@@H](NC(=O)c4ccccc4)c4ccccc4)C(C)=C1C3(C)C)[C@]1(OC(C)=O)CO[C@@H]1C[C@@H]2O` [Paclitaxel], the cell viability was 81.6 ± 12%.

`Fc1ccc(C(c2ccc(F)cc2)N2CCN(C/C=C/c3ccccc3)CC2)cc1` [Flunarizine 2HCl]: the cell viability turned out to be 99.6 ± 22%.

`Nc1nc(CC(=O)Nc2ccc(CCNC[C@H](O)c3ccccc3)cc2)cs1` [Mirabegron]: the cell viability came to 101 ± 5.9%.

Turning to `CC(=O)OCC(CCn1cnc2cnc(N)nc21)COC(C)=O` [Famciclovir], the cell viability turned out to be 94.3 ± 12%.

Consider `S=C(NCc1ccc2c(c1)OCO2)N1CCN(c2ncnc3c2oc2ccccc23)CC1` [Amuvatinib (MP-470)], for which the cell viability was determined as 176.1 ± 0.89%.

As for `O=c1c(-c2ccc(O)cc2)coc2cc(O)cc(O)c12` [Genistein], the cell viability came out at 100 ± 2.1%.

Turning to `COc1cc2c(cc1O)CCN[C@]21CS[C@@H]2c3c(OC(C)=O)c(C)c4c(c3[C@H](COC1=O)N1[C@@H]2[C@H]2c3c(cc(C)c(OC)c3O)C[C@@H]([C@@H]1O)N2C)OCO4` [Trabectedin], the cell viability was -0.842 ± 0.95%.

`O=C(O)C1=CO[C@@H](O[C@@H]2O[C@H](CO)[C@@H](O)[C@H](O)[C@H]2O)[C@@H]2C(CO)=CC[C@H]12` [Geniposidic acid]: the cell viability turned out to be 97.1 ± 2.2%.

For `C[C@@H](CN1CC(=O)NC(=O)C1)N1CC(=O)NC(=O)C1` [Dexrazoxane], the cell viability is 94.8 ± 15%.

On to `Nc1nc2n[nH]nc2c(=O)[nH]1` [Azaguanine-8], for which the cell viability came out at 55.8 ± 6.5%.

In the case of `CO[C@@]12[C@H](COC(N)=O)C3=C(C(=O)C(C)=C(N)C3=O)N1C[C@@H]1N[C@@H]12` [Mitomycin C], the cell viability worked out at 60.3 ± 9.8%.

As for `CC[C@H]1OC(=O)[C@H](C)[C@@H](O[C@H]2C[C@@](C)(OC)[C@@H](O)[C@H](C)O2)[C@H](C)[C@@H](O[C@@H]2O[C@H](C)C[C@H](N(C)C)[C@H]2O)[C@](C)(O)C[C@@H](C)CN(C)[C@H](C)[C@@H](O)[C@]1(C)O` [Azithromycin], the cell viability is 123 ± 2.7%.

Take `CC1=C(CC(=O)O)c2cc(F)ccc2/C1=C\c1ccc([S+](C)[O-])cc1` (centres undefined) [Sulindac]: the cell viability was 111 ± 29%.

Take `C[C@@H]1CCN(C(=O)CC#N)C[C@@H]1N(C)c1ncnc2[nH]ccc12`: the cell viability amounted to 77.2 ± 22%.

Turning to `CCN(CC)CCNC(=O)c1c(C)[nH]c(/C=C2\C(=O)Nc3ccc(F)cc32)c1C` [Sunitinib], the cell viability worked out at 35.5 ± 3.6%.
